# Data taken from the supplement of paper PMC9023506.
# Where a name gives a salt, the structure may show the parent alone.
# Test system: Danio rerio larvae (5 dpf)
# Test: optomotor response to green moving lines, difference vs DMSO (percentage points (treated minus DMSO)); higher = more of the behaviour than the DMSO vehicle control
# Conditions: 10 µM; exposure time: 3 h pre-incubation + 3 h imaging
# Description: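 5-dpf wild-type zebrafish larvae were imaged in 96-well plates. They were treated with 190 Tocris FDA-approved drugs at 10 µM (1 µl/ml DMSO) for 3 h before and 3 h during imaging at 28.5 °C, 48 larvae per drug. Automated image analysis gave % time moving and optomotor responses. Values are drug group mean minus DMSO vehicle mean (n=844), in percentage points, for 10 behaviours.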
row,Structure (SMILES),optomotor response to green moving lines
1,O=C(Nc1c(Cl)cncc1Cl)c1ccc(OC(F)F)c(OCC2CC2)c1 [Roflumilast],-11.7
2,CC[C@H](C)C(=O)O[C@H]1C[C@@H](C)C=C2C=C[C@H](C)[C@H](CC[C@@H]3C[C@@H](O)CC(=O)O3)[C@H]21 [Lovastatin],-3.13
3,CCN(CC)CCNC(=O)c1c(C)[nH]c(/C=C2\C(=O)Nc3ccc(F)cc32)c1C [Sunitinib malate],-7.59
4,CC(C)c1nc(CN(C)C(=O)N[C@H](C(=O)N[C@@H](Cc2ccccc2)C[C@H](O)[C@H](Cc2ccccc2)NC(=O)OCc2cncs2)C(C)C)cs1 [Ritonavir],-6.36
5,COc1cc(N)c(Cl)cc1C(=O)NC1CCN(CCCOc2ccc(F)cc2)CC1OC (stereo not given) [Cisapride],5.81
6,CO[C@H]1/C=C/O[C@@]2(C)Oc3c(C)c(O)c4c(O)c(c5c(nc6cc(C)ccn65)c4c3C2=O)NC(=O)/C(C)=C\C=C\[C@H](C)[C@H](O)[C@@H](C)[C@@H](O)[C@@H](C)[C@H](OC(C)=O)[C@@H]1C [Rifaximin],0.563
7,CNS(=O)(=O)Cc1ccc2[nH]cc(CCN(C)C)c2c1 [Sumatriptan succinate],3.74
8,CCOc1cc(CC(=O)N[C@@H](CC(C)C)c2ccccc2N2CCCCC2)ccc1C(=O)O [Repaglinide],4.27
9,CN1CCC[C@@H]1CCO[C@](C)(c1ccccc1)c1ccc(Cl)cc1 [Clemastine fumarate],4.02
10,CN(C)CCC[C@@]1(c2ccc(F)cc2)OCc2cc(C#N)ccc21 [Escitalopram oxalate],1.9
11,Clc1ccc(COC(Cn2ccnc2)c2ccc(Cl)cc2Cl)c(Cl)c1 (stereo not given) [Miconazole nitrate],-5.21
12,O=C(NCC1CCCCN1)c1cc(OCC(F)(F)F)ccc1OCC(F)(F)F (stereo not given) [Flecainide acetate],18.1
13,Nc1nc(F)nc2c1ncn2[C@@H]1O[C@H](CO)[C@@H](O)[C@@H]1O [Fludarabine],1.3
14,CCOC(=O)N1CCC(=C2c3ccc(Cl)cc3CCc3cccnc32)CC1 [Loratidine],-5.38
15,COc1cc2nccc(Oc3ccc(NC(=O)C4(C(=O)Nc5ccc(F)cc5)CC4)cc3)c2cc1OC,9.65
16,Nc1ccn([C@@H]2O[C@H](CO)[C@@H](O)C2(F)F)c(=O)n1 [Gemcitabine hydrochloride],0.29
17,N#Cc1ccc2[nH]cc(CCCCN3CCN(c4ccc5oc(C(N)=O)cc5c4)CC3)c2c1 [Vilazodone hydrochloride],-30.3
18,CCN(Cc1ccncc1)C(=O)C(CO)c1ccccc1 (stereo not given) [Tropicamide],-4.16
19,Cc1ccccc1C(=O)Nc1ccc(C(=O)N2CCCC(O)c3cc(Cl)ccc32)c(C)c1 (stereo not given) [Tolvaptan],10.3
20,CCOC(=O)[C@H](CCc1ccccc1)N[C@@H](C)C(=O)N1[C@H](C(=O)O)C[C@@H]2CCC[C@@H]21 [Ramipril],-0.542

row,Structure (SMILES),optomotor response to green moving lines
1,CCC(=O)O[C@]1(C(=O)SCF)[C@H](C)C[C@H]2[C@@H]3C[C@H](F)C4=CC(=O)C=C[C@]4(C)[C@@]3(F)[C@@H](O)C[C@@]21C [Fluticasone propionate],2.35
2,O=C(c1ccc(OCCN2CCCCC2)cc1)c1c(-c2ccc(O)cc2)sc2cc(O)ccc12 [Raloxifene hydrochloride],-7.74
3,C[C@H]1C[C@@H]2[C@H]([C@@H](O)C[C@@]3(C)[C@H]2CC[C@]3(O)C(=O)CO)[C@@]2(C)C=CC(=O)C=C12 [Methylprednisolone],5.3
4,COc1cc([C@@H]2c3cc4c(cc3[C@@H](O[C@@H]3O[C@@H]5CO[C@@H](C)O[C@H]5[C@H](O)[C@H]3O)[C@H]3COC(=O)[C@H]23)OCO4)cc(OC)c1O [Etoposide],-0.812
5,C=CC(=O)N1CCC[C@@H](n2nc(-c3ccc(Oc4ccccc4)cc3)c3c(N)ncnc32)C1 [Ibrutinib],-2.12
6,CCCCCCCN(CC)CCCC(O)c1ccc(NS(C)(=O)=O)cc1 (stereo not given) [Ibutilide hemifumarate],4.88
7,COc1ccc(C[C@@H](C)NC[C@H](O)c2ccc(O)c(NC=O)c2)cc1 [Arformoterol tartrate],0.317
8,N#C[C@@H]1C[C@@H]2C[C@@H]2N1C(=O)[C@@H](N)C12CC3CC(CC(O)(C3)C1)C2 [Saxagliptin hydrochloride],-3.2
9,Cc1cc(C2CCCCC2)n(O)c(=O)c1 [Ciclopirox],-5.97
10,CN1CCC[C@@H]1Cc1c[nH]c2ccc(CCS(=O)(=O)c3ccccc3)cc12 [Eletriptan hydrobromide],6.81
11,CC(C)(C(=O)c1cccnc1)c1cccnc1 [Metyrapone],-5.18
12,CC(=O)O[C@]1(C(C)=O)CC[C@H]2[C@@H]3C=C(C)C4=CC(=O)CC[C@]4(C)[C@H]3CC[C@@]21C [Megestrol Acetate],-2.03
13,CN/C(=N\CCSCc1nc[nH]c1C)NC#N [Cimetidine],5.06
14,O=C(O[C@@H]1C[C@@H]2C[C@H]3C[C@H](C1)N2CC3=O)c1c[nH]c2ccccc12 [Dolasetron mesylate],-11.6
15,Cc1ccc(O)c([C@H](CCN(C(C)C)C(C)C)c2ccccc2)c1 [Tolterodine L-tartrate],0.477
16,Cc1ccc(NC(=O)c2ccc(CN3CCN(C)CC3)cc2)cc1Nc1nccc(-c2cccnc2)n1 [Imatinib mesylate],-13.4
17,C#C[C@]1(O)CC[C@H]2[C@@H]3CCC4=CC(=O)CC[C@@H]4[C@H]3CC[C@@]21CC [Levonorgestrel],5.26
18,O=C(O)CCCc1ccccc1 [Sodium 4-Phenylbutyrate],-2.96
19,NS(=O)(=O)Cc1noc2ccccc12 [Zonisamide],8.43
20,CC(c1cc2ccccc2s1)N(O)C(N)=O (stereo not given) [Zileuton],-11.3
